Measured values: PubChem BioAssay AID504558 (Broad Institute, 2011)
About 2,400 (0.69%) of roughly 350,000 compounds were called active. This is one part of a sample in which actives are shown more often than they occur. A number with no mark means an inactive call. Rule as the data show it: active = inhibition above about 41%; inconclusive = no clear call, values can overlap the other calls; inactive = below that.

Test: EBV LMP1-driven NF-kappaB luciferase reporter inhibitors, primary screen, cell-based, luminescence, single point (AID 504558);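 also: 0% = neutral control wells and 100% = reference inhibitor control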
Details: LMP1-induced NF-kappaB luciferase reporter cells, at 12.5 µM, active compounds read high

| SMILES | inhibition |
| --- | --- |
| CC(=O)Nc1ccc(C=Cc2ccc([N+](=O)[O-])cc2)cc1 | -20.1% |
| O=C(c1cc(-c2ccc(O)cc2)on1)N1CCOCC1 | 12% |
| CC1=C(C(=O)N2CCOCC2)CC(CC(=O)NCC2CCCCC2)C(=O)N1Cc1ccc(F)cc1 (stereo not drawn) | -0.637% |
| Cc1ccccc1C(=O)NC(=S)Nc1ccc(N2CCN(C(=O)c3ccccc3)CC2)cc1 | 43.1% (active) |
| CCCc1ccc(S(=O)(=O)N2CCN(C(=O)c3cc(C)on3)CC2)cc1 | -4.88% |
| O=C(COC(=O)c1cccc(Cl)c1Cl)NC1CCCCCC1 | -5.21% |
| COc1cccc(NC(=O)CN(C)C(=O)c2cc(Cl)nc3ccccc23)c1 | -0.28% |
| Nc1cc(=O)c2[nH]cnc2[nH]1 | 5.05% |
| COc1cccc2c1C(=O)c1c(O)c3c(c(O)c1C2=O)CC(O)(C(C)=NNC(=O)c1ccc(Cl)c(Cl)c1)CC3OC1CC(N)C(O)C(C)O1 (stereo not drawn) | 70% (active) |
| CCOC(=O)C(=Cc1ccccc1)C(=O)c1ccccc1 | 31.5% |
| CN1CCN(c2ccncc2S(=O)(=O)N2CCCC2)CC1 | -0.542% |
| CC[C@]1(C(=O)OC)[C@H]2C(=O)N(Cc3ccccc3)C(=O)[C@H]2[C@H]2CN=C(SCc3ccc(Cl)cc3)N21 | 87.9% (active) |
| CCCCN1CC(C)(C)[C@H](CC(=O)Nc2ccc(Br)cc2)C1=O | 3.19% |
| CCCCCCN1C[C@@H](O)[C@H](n2cc(COC(=O)c3ccccc3)nn2)C[C@@H]1c1ccc(Cl)cc1 | 1.86% |
| Cc1cccc(-n2ncc(Cl)c(Cl)c2=O)c1 | 52.4% (active) |
| Cc1cc(N/C=C\C(=O)c2ccc(Cl)c(Cl)c2)no1 | -16.1% |
| CC1=C(C(=O)N2CCOCC2)CC(CC(=O)NCc2ccco2)C(=O)N1Cc1ccc(F)cc1 (stereo not drawn) | 3.55% |
| Cc1cccc(N(CC(=O)N2CCCC2)S(C)(=O)=O)c1C | -6.4% |
| COc1cc2nnn(-c3ccncc3)c2cc1OC | -4.43% |
| NC(CSC(c1ccccc1)(c1ccccc1)c1ccc(-c2ccccc2)cc1)C(=O)O (stereo not drawn) | -1.87% |

| SMILES | inhibition |
| --- | --- |
| O=C(Cc1ccccc1)N1N=C(c2ccncc2)CC1(O)C(F)(F)F (stereo not drawn) | 4.93% |
| CC(OC(=O)c1cccc(S(=O)(=O)N2CCOCC2)c1)C(=O)NCC1CCCCC1 (stereo not drawn) | -1.25% |
| O=C1CC[C@@H](C(=O)N2CSC[C@@H]2C(=O)Nc2ccc(C(F)(F)F)cc2)N1 | -8.12% |
| CCCCCC(=O)N1C[C@H](O)[C@@H](n2cc(COC(=O)c3ccccc3)nn2)C[C@@H]1c1ccc(C)cc1 | -2.09% |
| COC(=O)c1[nH]c2ccccc2c1NC(=O)CN1CCCc2ccccc21 | -17.6% |
| Cc1cc(Cl)ccc1C(=O)C1CCCN(C(=O)c2ccc3c(c2)OCO3)C1 (stereo not drawn) | -1.16% |
| CC(=O)N1CCCc2cc(S(=O)(=O)N3CCCC(C(=O)N4CCN(c5cccc(Cl)c5)CC4)C3)ccc21 (stereo not drawn) | 42.1% (active) |
| Cc1cc(C)c2cc(C#N)c(N3CCNCC3)nc2c1 | -5.81% |
| O=NN(CCCl)C(=O)NCCc1cccc[n+]1[O-] | 1.36% |
| C[C@H](O)[C@@H]1C(=O)N2CCc3c([nH]c4ccccc34)[C@@H]2C[C@@H]1N(C)C(=O)Nc1ccc(F)cc1 | 3.72% |
| CC(=O)Nc1ccc2nc(NC(=O)CS(=O)(=O)c3ccc(F)cc3)sc2c1 | -1.73% |
| CSCCC(NC(=O)c1ccco1)C(=O)OCC(=O)Nc1ncc(Cl)c(C)c1Cl (stereo not drawn) | 59.5% (active) |
| CCN(CC)C(=O)C1=C(C)N(Cc2ccc(C(C)(C)C)cc2)C(=O)C(CC(=O)NCc2cccc3ccccc23)C1 (stereo not drawn) | -0.881% |
| O=C(CSc1ncnc2sccc12)NC1CCS(=O)(=O)C1 (stereo not drawn) | 5.19% |
| CCOc1ccc(S(=O)(=O)NCCC(=O)NNC(=O)c2ccc(F)cc2)cc1 | -8.7% |
| CCOC(=O)c1cc(-c2sc(NC(=O)c3ccccc3)nc2C)n(-c2ccc(Br)cc2)n1 | -16.6% |
| CC1(C)CC(N2CCN(C(c3ccccc3)c3ccccc3)CC2)=CC(=[N+]2CCCCC2)C1 | 50.9% (active) |
| CCCCN1C(=O)C(CC(=O)NC(c2ccccc2)c2ccccc2)CC(C(=O)N2CCOCC2)=C1C (stereo not drawn) | -3.52% |
| Cc1cccc(Nc2nc(NCCO)nc(N3CCCC3)n2)c1 | 7.29% |
| COc1ccc(-c2cc3ncccc3cn2)cc1 | -15.8% |

| SMILES | inhibition |
| --- | --- |
| CC[C@H]1CN2CCc3cc(OC)c(OC)cc3[C@@H]2C[C@@H]1C[C@H]1NCCc2cc(OC)c(OC)cc21 | 89.9% (active) |
| CCC(C)NC(=O)C1c2ccccc2C(=O)N1Cc1ccccc1 (stereo not drawn) | 30.9% |
| COc1cc(C2CC(=O)N3CN(Cc4ccccc4)CSC3=C2C#N)ccc1OCc1ccccc1 (stereo not drawn) | 65% (active) |
| NC(=S)NN=Cc1ccc(OC(=O)COc2cc(Cl)c(Cl)cc2Cl)cn1 | 12.2% |
| C[C@@H]1C[C@@H]2O[C@H]2/C=C\C=C\C(=O)Cc2c(Cl)c(O)cc(O)c2C(=O)O1 | 80% (active) |
| CCC(C)Cn1c(O)cc2nn(-c3nc4ccccc4s3)c(=O)c-2c1C (stereo not drawn) | 51.8% (active) |
| O=C(N/N=C/c1ccccc1O)C1CCCC1 | 0.696% |
| O=C(c1cccs1)N1C[C@H](n2cc(C3CC3)nn2)[C@@H](O)C[C@@H]1c1ccccc1 | 5.6% |
| Cc1onc(-c2ccccc2)c1-c1nnc(COC(=O)c2ccc(N(C)C)cc2)o1 | 16.7% |
| CC1C(=O)N(Cc2cn(CC3CCCCC3)nn2)CCS(=O)(=O)N1Cc1ccc(-c2cccc(N(C)C)c2)cc1 (stereo not drawn) | 6.34% |
| O=C(C1CC1)N1N=C2CCCCC2C1(O)C(F)(F)F (stereo not drawn) | 0.262% |
| O=C(Cc1ccccc1)NNC(=O)C1CCN(c2ncccn2)CC1 | -1.53% |
| O=C(NCCOc1ccccc1)c1ccccc1F | -2.63% |
| CCN(CC)CCN(C(=O)c1ccc2c(c1)CCCC2)c1nc2c(OC)cccc2s1 | 9.68% |
| CCCCCCc1cc2cc(-c3nnc(-c4ccccc4)o3)c(=O)oc2cc1O | 52% (active) |
| COc1ccc(NC2CCCN(C(=O)c3ccccc3-c3ncc[nH]3)C2)cc1 (stereo not drawn) | 1.54% |
| O=C(O)CC(SCC(=O)Nc1ccc(Br)cc1)C(=O)O (stereo not drawn) | -3.51% |
| COC(=O)c1[nH]c2cccc(C)c2c1NC(=O)CN1CCCc2ccccc21 | 87.4% (active) |
